The test system of one experiment is Staphylococcus aureus. As to conditions: Concentration 32 ug.mL-1, ASSAY_TEST Inhibition of Bacterial Growth, detection method Absorption (OD600), MEDIA CAMHB, plate type 384well, NBS, CORNING #3640, time 18 hr.
The subject of the next experiment is Escherichia coli. As to conditions: Concentration 32 ug.mL-1, ASSAY_TEST Inhibition of Bacterial Growth, detection method Absorption (OD600), MEDIA CAMHB, plate type 384well, NBS, CORNING #3640, time 18 hr.

“And” between values parts separate entries of the source, which are not always exact repeats. Identical values can stand only once. Results with a measured potency or affinity are listed apart.

The source of these data is ChEMBL document CHEMBL4513135, “CO-ADD screening of IQOG CSIS (Spain) compounds”.

As usually defined, the Inhibition is the relative decrease from the control value, in per cent.

As for `COc1ccc(C2c3c(ccc4ccccc34)OC(=N)C2(Br)C#N)cc1OC` (stereo not given), the Inhibition is recorded as 9.13% in the experiment on Staphylococcus aureus and -16.19% with Escherichia coli.
Regarding `CC(=O)CCc1c[nH]c2ccccc12`, the Inhibition with Staphylococcus aureus is 10.48%; in the experiment on Escherichia coli, 10.88%.
Consider `Cn1ccnc1C1c2ccc3ccccc3c2Oc2nc3c(c(N)c21)CCCCC3` (stereo not given), for which the Inhibition in the experiment on Staphylococcus aureus is given as 17.85%; in the experiment with Escherichia coli, -12.42%.
For `COc1ccccc1-c1c(C#N)c(=O)oc2c1ccc1ccccc12`, in that order: 27.34% and 19.18%.
For `C#CCNc1nc(N)c(C#N)c(-c2ccccc2)c1C#N`, in that order: 3.95% and 15.49%.
In the case of `COc1ccc(CNNC(=O)c2cc3ccccc3[nH]2)cc1`, the Inhibition in the experiment with Staphylococcus aureus is listed as 2.37%; in the experiment with Escherichia coli, -1.53%.
`CCOC(=O)C1=C(C)OC(N)=C(C#N)C1c1ccc([N+](=O)[O-])cc1` (stereo not given): the Inhibition in the experiment on Staphylococcus aureus is given as 16.31%; in the experiment on Escherichia coli, -9.87%.
As to `CC(C)NNC(=O)Cc1c[nH]c2ccccc12`, the Inhibition in the experiment with Staphylococcus aureus turned out to be 11.42%; with Escherichia coli, 9.11%.
For `CC(=O)N1CC(=O)NC1=S`, in that order: 18.21% and 15.12%.
For the compound `OCc1c(-c2ccc(Br)cc2)nc2ccccn12`, the Inhibition in the experiment with Staphylococcus aureus is listed as 6.46%; in the experiment with Escherichia coli, 0.77%.
For `Cc1nn(-c2ccccc2)c2ncnc(NCc3ccccc3)c12` the same measures were 16.34% and 7.89%.
In the case of `O=C(N/N=C/c1c[nH]c2ccccc12)c1cc2ccccc2[nH]1`, the Inhibition in the experiment on Staphylococcus aureus was 11.07%; in the experiment with Escherichia coli, 9.94%.
As for `CCOC(=O)c1c(C)nc(N)c(C#N)c1-c1cccs1`, the Inhibition in the experiment with Staphylococcus aureus is 5.52%; in the experiment with Escherichia coli it was -18.22%.
Consider `c1ccc(Cn2ccc3ccccc32)cc1`, for which the Inhibition with Staphylococcus aureus amounted to 7.36%; in the experiment with Escherichia coli, 11.73%.
On to `N#Cc1c(N)nc(NCCCC2CCN(Cc3ccccc3)CC2)c(C#N)c1-c1ccccc1`, for which the Inhibition in the experiment on Staphylococcus aureus was 56.22%; with Escherichia coli, -16.73%.
For `Cc1ccc2[nH]c(=O)c(C=O)cc2c1` the same measures were 3.11% and -7.4%.
As to `COc1ccc2c(c1)cc(C(=O)Nc1ccccc1)n2C`, the results for the Inhibition in the experiment on Staphylococcus aureus and in the experiment with Escherichia coli were 20.93% and -8.29%, respectively.
In the case of `Cn1c(C(=O)N2CCOCC2)cc2cc(OCCCC3CCN(Cc4ccccc4)CC3)ccc21`, the Inhibition in the experiment with Staphylococcus aureus is 23.07%; in the experiment with Escherichia coli, -10.59%.
With `N#Cc1cc(C#N)c(NCCO)nc1N`, the Inhibition in the experiment with Staphylococcus aureus was 40.77%; with Escherichia coli, -7.55%.
`C#CCN(C)c1nc(N(C)CC#C)c(C#N)cc1C#N`: the Inhibition was 20.85% in the experiment on Staphylococcus aureus and -13.82% in the experiment on Escherichia coli.
For `CN(C)c1nc(N)c(C#N)cc1C#N.Cl`, the Inhibition is -10.37% and 5.36% in the experiment on Staphylococcus aureus (32 ug/mL); -3.96% and -19.68% in the experiment with Escherichia coli (32 ug/mL).
For `CC(C)(C)OC(=O)N[C@H]1CC[C@H](O)CC1`, the Inhibition in the experiment with Staphylococcus aureus was 7.19%; with Escherichia coli it was -6.43%.
As for `Cn1c(CNNC(=O)Cc2cccc3ccccc23)cc2ccccc21`, the figures for the Inhibition in the experiment on Staphylococcus aureus and in the experiment on Escherichia coli were -5.85% and -4.9%, respectively.
For `CCOC(=O)c1c(C)[nH]c(=O)c(C#N)c1-c1ccccc1` the same measures were 37.77% and -18.87%.
For the compound `O=C1SC(SCc2ccccc2)=NC1=Cc1ccc2c(c1)OCO2`, the Inhibition in the experiment with Staphylococcus aureus came out at 0.74%; with Escherichia coli it was 10.84%.
For the compound `c1ccc(-c2nc3c4cnn(-c5ccccc5)c4ncn3n2)cc1`, the Inhibition in the experiment with Staphylococcus aureus is on record as 14.04%; in the experiment on Escherichia coli, 8.07%.
With `C#CCN(C)c1nc(Sc2ccccc2)c(C#N)c(-c2ccccc2)c1C#N`, the Inhibition came to 6.49% in the experiment with Staphylococcus aureus and 1.09% in the experiment on Escherichia coli.
For `COc1ccccc1C1c2c(ccc3ccccc23)OC(=N)C1(Br)C#N` (stereo not given) the same measures were 32.97% and -9.16%.
For `N#C/C(=C\c1ccccc1Cl)C(=O)c1ccccc1`, the Inhibition with Staphylococcus aureus was 33.12%; with Escherichia coli, 20.31%.
`Cc1ccc(C2C(C#N)=C(N)Oc3c2ccc2ccccc32)cc1` (stereo not given): the results for the Inhibition with Staphylococcus aureus and in the experiment on Escherichia coli were -4.2% and -2.25%, respectively.
For the compound `C#CCN(C)c1nc(Cl)c(C#N)c(-c2ccccc2)c1C#N`, the Inhibition is 13.59% in the experiment on Staphylococcus aureus and -10.42% with Escherichia coli.
For `COC(=O)C(=Cc1ccc(OC)cc1)NC(=O)c1ccccc1` the same measures were 17.26% and 11.52%.
Turning to `Cc1cnc(NC(=O)OC(C)(C)C)c(Br)c1`, the values for the Inhibition in the experiment on Staphylococcus aureus and with Escherichia coli were 34.57% and -15.12%, respectively.
Regarding `CC1Cc2ccccc2N1/N=C/c1ccccc1` (stereo not given), the Inhibition in the experiment on Staphylococcus aureus was -5.3%; in the experiment on Escherichia coli it was -3.55%.
For the compound `COc1ccc2c(c1)cc(C(=O)O)n2C`, the Inhibition in the experiment with Staphylococcus aureus is listed as 20.8%; with Escherichia coli, -7.03%.
